Where a name gives a salt, the structure may show the parent alone.
Test system: MDA-MB-468
Experiment: phospho-S6 immunofluorescence (DAPI-normalised), per-plate z-score; higher = higher phospho-S6 signal (less pathway suppression)
Settings: co-treatment: vehicle; 24 h
Description: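 GPCR-targeted compound library (MedChemExpress HY-L006) tested on MDA-MB-468 PTEN-null TNBC cells in 384-well plates at 0.1, 1 or 10 uM, combined with vehicle, GDC0941 450 nM or lapatinib 1 uM, for 24 h. Phospho-S6 (S240/244) immunofluorescence normalised to DAPI and expressed as a per-plate z-score; values are the mean of biological triplicates.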

Compound	phospho-S6 immunofluorescence (z-score)
C[C@@H]1CN(Cc2ccc(F)cc2)CCN1C(=O)COc1ccc(Cl)cc1NC(N)=O (compound 10 µM)	-8.26
CCCC(C)(C)c1ccc2c(c1)OC(C)(C)[C@@H]1CC=C(C)C[C@@H]21 (compound 10 µM)	2.21
O=c1[nH]c2ccccc2n1CCCN1CCC(n2c(=O)[nH]c3cc(Cl)ccc32)CC1 [Domperidone] (compound 10 µM)	1.62
O=C(O[C@H]1C[C@H]2CC[C@@H](C1)[N+]21CCCC1)C(O)(c1ccccc1)c1ccccc1 [Trospium (chloride)] (compound 10 µM)	-1.07
O=C1Nc2ccccc2C2(CCN(CCc3ccc(C(F)(F)F)cc3)CC2)O1 (compound 10 µM)	-4.38
CC(C)C[C@H](NC(=O)[C@H](Cc1ccccc1)NC(=O)CNC(=O)[C@@H](C)NC(=O)[C@@H](N)Cc1ccc(O)cc1)C(=O)O [[D-Ala2]leucine-enkephalin] (compound 10 µM)	1.34
Oc1ccc2c3c1O[C@H]1c4[nH]c5ccccc5c4C[C@@]4(O)[C@@H](C2)N(CC2CC2)CC[C@]314 [Naltrindole (hydrochloride)] (compound 10 µM)	-1.21
Cc1cccc(C)c1NC1=NCCCS1 [Xylazine (hydrochloride)] (compound 10 µM)	0.89
CC(C)(C)NCC(O)c1ccc(O)cc1Cl (stereo not drawn) (compound 10 µM)	0.14
CN1CCC(c2c[nH]c3ccc(O)cc23)CC1 (compound 10 µM)	0.06
CN1[C@@H]2CC[C@H]1C[C@@H](OC(=O)C(CO)c1ccccc1)C2 (stereo partly drawn) [Atropine (sulfate monohydrate)] (compound 10 µM)	-0.82
COC(=O)C1=CCCN(C)C1 [Arecoline (hydrobromide)] (compound 10 µM)	0.56
CSCC[C@H](NC(=O)[C@H](Cc1ccccc1)NC(=O)CNC(=O)CNC(=O)[C@@H](N)Cc1ccc(O)cc1)C(=O)O (compound 10 µM)	-0.05
CN1[C@@H]2CC[C@H]1C[C@@H](OC(=O)[C@H](CO)c1ccccc1)C2 [L-Hyoscyamine] (compound 10 µM)	0.91
CCC1(c2cccc(O)c2)CCCCN(C)C1 (stereo not drawn) [Meptazinol (hydrochloride)] (compound 10 µM)	0.11
O=C(O[C@H]1CN2CCC1CC2)N(Cc1cc(F)c(F)c(F)c1)c1cccc(F)c1 [Tarafenacin (D-tartrate)] (compound 10 µM)	1.05
Cc1cccc([C@H](C)c2c[nH]cn2)c1C [Dexmedetomidine (hydrochloride)] (compound 10 µM)	1.08
CCC(COC(=O)c1cc(OC)c(OC)c(OC)c1)(c1ccccc1)N(C)C (stereo not drawn) [Trimebutine (maleate)] (compound 10 µM)	0.51
CN1CCC2=C(C1)c1ccccc1Cc1ccccc12 [Setiptiline (maleate)] (compound 10 µM)	-1.11
Cc1c(C(=O)c2cccc3ccccc23)c2cccc3c2n1[C@H](CN1CCOCC1)CO3 [WIN 55,212-2 (Mesylate)] (compound 10 µM)	-3.25
COc1cc2c3c(c1OC)-c1ccccc1C[C@H]3N(C)CC2 [Nuciferine] (compound 10 µM)	0
CN(C)CCN(C)CCc1ccc(Cl)c(Cl)c1 [BD-1047 (dihydrobromide)] (compound 10 µM)	-0.85
CN(C)C(=O)Oc1cc(OC(=O)N(C)C)cc(C(O)CNC(C)(C)C)c1 (stereo not drawn) [Bambuterol (hydrochloride)] (compound 10 µM)	-0.4

Reference: the supplement of paper PMC7411640
